Where “and” joins values, the source holds several entries; their conditions need not be identical. Equal values may be shown once. Results filed as inconclusive are left out. The source holds several records for some structures; these can differ, active in one and inactive in another. Calls of active or inactive are those of the source. The calls were made as follows, unless noted: active = hit-call score of the fitted dose curve at least 0.9, where 1 is the maximum; inconclusive = response in the unintended direction; inactive = score below 0.9.
Key:
[1] = STM_H9_OrnithineISnorm_perc: Stemina devTOX quickPredict H9 human embryonic stem cell (hESC)-based Assay for Ornithine (ORN) Metabolite Biomarker, Normalized (AID 2283712; active = hit-call score of the fitted dose curve at least 0.9, where 1 is the maximum; inactive = score below 0.9;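 also: ornithine released into spent medium during last day measured by mass spectrometry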)
Method in brief: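 UPLC-HRMS readout: endogenous ornithine EIC area / 13C-ORN internal standard, then % of 0.1% DMSO median. H9 hESCs (pluripotent), 72h exposure, re-dosed with fresh media q24h; last 24-h spent media, deproteinized in 40% acetonitrile.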

[2] = STM_H9_CystineISnorm_perc: Stemina devTOX quickPredict H9 human embryonic stem cell (hESC)-based Assay for Cystine (CYSS) Metabolite Biomarker, Normalized (AID 2283713; active = hit-call score of the fitted dose curve at least 0.9, where 1 is the maximum; inactive = score below 0.9)
Method in brief: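 UPLC-HRMS read-out: endogenous cystine peak area in spent medium, normalized to isotope-labeled internal standard and to median of 0.1% DMSO controls. Pluripotent H9 cells, 72h exposure, daily medium/compound replenishment; medium from last 24h sampled.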

[3] = STM_H9_OrnCyssISnorm_ratio: Stemina devTOX quickPredict H9 human embryonic stem cell (hESC)-based Assay for Ornithine (ORN):Cystine (CYSS) Ratio (AID 2283714)
Method in brief: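 Ratio of internal-standard-normalized ornithine to cystine, measured by UPLC-HRMS in spent media from the last 24 h. H9 cells kept pluripotent, dosed 72 h with daily media and compound renewal; DMSO 0.1% serves as baseline.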

[4] = ArunA_NOG_NucleusCount: ArunA Biomedical's Neurite Outgrowth (NOG) Assay for Nucleus Count (AID 2283756)
Method in brief: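 Viable neuron count, from Hoechst nuclei passing size and intensity gates, imaged at 20x on differentiated H9-derived human neurons. Exposure lasted 48 h from seeding; activity was scored relative to DMSO.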

[5] = ArunA_NOG_NeuriteLength: ArunA Biomedical's Neurite Outgrowth (NOG) Assay for Neurite Length (AID 2283757)
Method in brief: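 Total neurite length per neuron, from traced βIII-tubulin-labelled processes longer than 10 um on viable Hoechst-gated cells, was scored as decrease from DMSO. Cells were hESC (H9)-derived neurons given 48 h chemical exposure immediately after seeding.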

[6] = ArunA_NOG_NeuritesPerNeuron: ArunA Biomedical's Neurite Outgrowth (NOG) Assay for Neurites Per Neuron (AID 2283758)
Method in brief: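 Differentiated human H9-derived neurons exposed to chemicals for 48 h from seeding, then stained with Hoechst and βIII-tubulin/DyLight 488. Automated imaging counted neurites (processes >10 um) per valid neuron; loss of signal versus DMSO scored.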

[7] = ArunA_NOG_BranchPointsPerNeurite: ArunA Biomedical's Neurite Outgrowth (NOG) Assay for Branch Points Per Neurite (AID 2283759)
Method in brief: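 Automated image analysis traced neurites (processes >10 um) from valid cell bodies after Hoechst and βIII-tubulin staining. hNN cells from H9 embryonic stem cells, 48 h exposure. Fitted bidirectionally against DMSO.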

[8] = ACEA_AR_agonist_AUC_viability: ACEA Biosciences xCELLigence Real-Time Cell Analysis on Androgen Receptor Agonism for Viability (AID 2283775);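 as to AC50: viability read 80 hours after compound addition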
Method in brief: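 Viability endpoint from xCELLigence impedance in 22Rv1 prostate cells at 80 h. Eight-point series, 100 uM maximum final.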

[9] = ACEA_ER_AUC_viability: ACEA Biosciences xCELLigence Real-Time Cell Analysis on Estrogen Receptor Agonism for Viability (AID 2283782);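 also: hit means loss of impedance signal meaning reduced cell growth or viability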
Method in brief: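 Viability endpoint: reduced impedance area under the curve relative to DMSO, recorded by real-time electrode sensing over ~80 h of continuous exposure. Duplicate plates of T47D in hormone-depleted medium; eight concentrations, 1:4 dilutions, 100 uM maximum.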

[10] = Tanguay_ZF_120hpf_TR_legacy: (Legacy) Oregon State University Tanguay Lab 120 Hour Post-fertilization zebrafish Assay for Touch Response (AID 2283667)
Method in brief: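 Binary touch-response endpoint in larvae at 120 hpf after static waterborne exposure from embryo stage (28°C, 0.64% DMSO vehicle, 5 uM trimethyltin chloride as positive control); embryos dead at 24 or 120 hpf excluded; fitted as gain versus DMSO.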

[11] = Tanguay_ZF_120hpf_ActivityScore_legacy: (Legacy) Oregon State University Tanguay Lab 120 Hour Post-fertilization zebrafish Assay Score for Activity (AID 2283742);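 as to AC50: dechorionated Tropical 5D wild-type zebrafish embryos held singly per well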
Method in brief: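 Binary scoring of mortality and morphology by brightfield at 24 and 120 hpf, summarised into one activity score from 18 components relative to DMSO. Wild-type Tropical 5D zebrafish, chorion removed at 4 hpf, static exposure 6–120 hpf, 28 °C.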

[12] = ACEA_AR_antagonist_AUC_viability: ACEA Biosciences xCELLigence Real-Time Cell Analysis on Androgen Receptor Antagonism for Viability (AID 2283776);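 also: 22Rv1 human prostate cancer cells growing on impedance electrode plates; area under impedance growth curve at 80 h after dosing as viability; hits lower the growth signal relative to DMSO meaning cytotoxicity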
Method in brief: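 Impedance read-out (RT-CES): area under growth curve at 80 h post-dose, loss of signal scored vs DMSO baseline. 22Rv1 cells; 8-pt 1:4 series, top 100 uM final, ≤0.5% DMSO; biological duplicate.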

[13] = CCTE_Padilla_ZF_144hpf_TERATOSCORE: (Legacy) CCTE's 144 Hour Post-fertilization zebrafish Assay Teratoscore, Padilla Lab (AID 2283679; active = hit-call score of the fitted dose curve at least 0.9, where 1 is the maximum; inactive = score below 0.9;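 as to AC50: zebrafish embryos with chorions exposed by immersion from 6-8 hpf to 5 dpf with daily renewal; teratogenicity score from eye scoring of death hatching and malformations at 144 hpf; higher score means more developmental defects relative to DMSO baseline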)
Method in brief: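 Larvae scored by eye at 144 hpf for death, hatching and malformations after a day in clean Hanks'. Before that, daily-renewed exposure at 80 uM (0.4% DMSO, 26C) from roughly 6-8 hpf through 5 dpf, 4 embryos per chemical.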

[14] = system: turtle Estrogen Receptor (ERa), gene 101933533; experiment: ATG_trERa_XSP2: Attagene TRANS-FACTORIAL Multi-Species (XSP2) HepG2 Assay for turtle Estrogen Receptor (ERa) (AID 2283812);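 also: actives raise reporter signal above DMSO so AC50 reflects agonist activity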
Method in brief: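 Readout is reporter mRNA quantified by RT-PCR with capillary electrophoresis after 24 h compound exposure, increase relative to DMSO. Uses transiently transfected human HepG2 liver cells carrying a chimeric turtle ERa-Gal4 receptor driving GAL4-UAS reporters.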

AR (gene 367) [15] = biological target: AR (gene 367) (UniProt P10275); experiment: ACEA_AR_agonist_80hr: ACEA Biosciences xCELLigence Real-Time Cell Analysis on Androgen Receptor Agonism for Proliferation (AID 2283783);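 also: hits increase impedance growth signal above DMSO baseline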
Chain of AR (gene 367) (P10275 whole entry, looked up): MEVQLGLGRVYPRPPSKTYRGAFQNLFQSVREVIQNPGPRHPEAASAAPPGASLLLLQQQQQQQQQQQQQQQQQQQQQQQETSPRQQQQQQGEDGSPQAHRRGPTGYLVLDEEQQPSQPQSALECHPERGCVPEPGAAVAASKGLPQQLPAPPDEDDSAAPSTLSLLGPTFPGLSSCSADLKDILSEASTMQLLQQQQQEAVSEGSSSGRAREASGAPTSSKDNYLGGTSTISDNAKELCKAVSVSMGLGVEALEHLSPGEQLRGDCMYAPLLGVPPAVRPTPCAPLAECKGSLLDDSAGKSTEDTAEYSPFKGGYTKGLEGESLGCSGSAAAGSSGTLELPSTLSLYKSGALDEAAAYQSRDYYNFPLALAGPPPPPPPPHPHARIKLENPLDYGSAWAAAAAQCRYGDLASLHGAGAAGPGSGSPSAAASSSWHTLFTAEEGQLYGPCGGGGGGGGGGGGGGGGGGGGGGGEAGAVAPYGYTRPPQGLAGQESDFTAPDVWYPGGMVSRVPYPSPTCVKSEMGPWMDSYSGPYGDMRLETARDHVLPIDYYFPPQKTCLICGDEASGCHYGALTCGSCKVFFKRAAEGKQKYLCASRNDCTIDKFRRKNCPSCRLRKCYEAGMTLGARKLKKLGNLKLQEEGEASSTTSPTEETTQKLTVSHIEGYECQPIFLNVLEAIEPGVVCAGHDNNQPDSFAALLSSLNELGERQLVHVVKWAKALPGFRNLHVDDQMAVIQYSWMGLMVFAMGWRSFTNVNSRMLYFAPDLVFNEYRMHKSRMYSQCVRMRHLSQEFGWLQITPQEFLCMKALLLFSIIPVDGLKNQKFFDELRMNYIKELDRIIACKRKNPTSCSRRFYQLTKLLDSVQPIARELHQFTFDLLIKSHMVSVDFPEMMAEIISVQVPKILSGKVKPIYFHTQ
Method in brief: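 Eight concentrations, 1:4 serial dilution from a 100 uM final top, in biological duplicate. Impedance-based real-time growth of 22Rv1 cells after overnight baseline, recorded hourly and read at 80 hours. Controls: testosterone, MG132, assay media.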

[16] = STM_H9_NormalizedViability: Cytotoxicity Assessment at 120 hours in the Stemina devTOX quickPredict H9 human embryonic stem cell (hESC)-based Assay (AID 2283784)
Method in brief: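 CellTiter-Fluor RFU, background-subtracted, expressed relative to 0.1% DMSO neutral control by plate. Pluripotent H9 cells; treatment with daily re-dosing. Plates carried 1uM methotrexate (positive) and 5 nM methotrexate (negative) references.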

AR (gene 367) [17] = biological target: AR (gene 367) (UniProt P10275); experiment: ACEA_AR_antagonist_80hr: ACEA Biosciences xCELLigence Real-Time Cell Analysis on Androgen Receptor Antagonism for Proliferation (AID 2283787);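 also: 22Rv1 human prostate cancer cells with growth followed by electrical impedance; hits lower the impedance growth signal relative to DMSO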
Method in brief: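 Impedance-based real-time growth of 22Rv1 prostate cells, read 80 h after dosing. Eight concentrations, 1:4 series, top 100 uM final (0.5% DMSO), n = 2; signal decrease scored against DMSO.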

Measured: AC50

Nc1ncn[nH]1
inactive: [1] | [2] | [3] | [4] | [5] | [6] | [7] | [8] | [9]

N#Cc1cccnc1
inactive: [10] | [11] | [8] | [12] | [9]

CCCCCCCCCCCCN(C)C
inactive: [8] | [12] | [9]

Oc1cc(Cl)c(Cl)cc1Cl
active: [13] 5.5 µM | [11] 32.1 µM | [8] 64.8 µM | [12] 71.8 µM | [14] 13 µM and 6.06 µM
inactive: [10] | [9]

N#CS
inactive: [1] | [2] | [8] | [9]

CCCCCCCCCCCCOS(=O)(=O)O
active: [8] 77.7 µM | [12] 72.1 µM | [9] 71.3 µM
inactive: [12]

O=c1nc(O)n(Cl)c(=O)n1Cl
inactive: [8] | [12] | [9]

Oc1c(Cl)cc(Cl)cc1Cl
active: [13] 3.97 µM | [11] 19.1 µM
inactive: [10]

CCCCCCCCCCCCc1cccc(S(=O)(=O)O)c1
inactive: [10] | [11]
active: [13] 53 µM | [8] 76.7 µM | [12] 75 µM | [9] 83.1 µM

O=[N+]([O-])c1ccc(Cl)c([N+](=O)[O-])c1
inactive: AR (gene 367) [15]
active: [3] 13.2 µM | [8] 22.3 µM | [9] 1.55 µM | [16] 16.5 µM | AR (gene 367) [17] 24.8 µM

Clc1cccc(Cl)c1
inactive: [11] | [8] | [12] | [9]

Clc1cccc(Cl)c1Cl
active: [11] 0.00446 µM
inactive: [10] | [8] | [12]

N#CCCC(Br)(C#N)CBr (configuration not stated)
inactive: [12]
active: [3] 70.1 µM | [9] 10.9 µM | [16] 95.3 µM

CC(C)O.CC(C)O.OCCN(CCO)CCO.OCCN(CCO)CCO.[Ti]
active: [2] 74.1 µM | [3] 72.4 µM
inactive: [10] | [13] | [1] | [11] | [8] | [12] | [16]

OCCCCO
inactive: [8]
